In article PMC9838217, “Structure of SALL4 zinc finger domain reveals link between AT-rich DNA binding and Okihiro syndrome”:
Substitutions are numbered along the chain they refer to.

Columns and labels:
[1] = target: T1, SALL4 ZFC4 R900W (HT-SELEX) (Mus musculus, UniProt Q8BX22 870-940, R900W); test: HT-SELEX; high values mean tight binding; settings: protein: recombinant; vector His6-GST; dsDNA, one strand shown
T1 sequence: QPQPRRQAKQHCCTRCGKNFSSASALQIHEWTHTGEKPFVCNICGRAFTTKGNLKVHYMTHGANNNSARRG
Procedure, shortened: (§1)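 Purified recombinant mouse SALL4 zinc finger cluster 4 (residues 870–940, 1 µg) and library DNA (1.5 µg first cycle, 200 ng later) were incubated for 10 min at room temperature in 100 µl of 10 mM Tris–HCl pH 7.5, 50 mM NaCl, poly(dI-dC) and DTT. After Ni2+ bead capture and up to 6 triplicate cycles of selection, DNA was MiSeq-sequenced and scanned for 6-mers. Binding signal is the fold change in each canonical k-mer's read fraction relative to the initial random library.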

[2] = target: T2, SALL4 ZFC4 G921D (HT-SELEX) (Mus musculus, UniProt Q8BX22 870-940, G921D); test: HT-SELEX; high values mean tight binding; settings: protein: recombinant; vector His6-GST; dsDNA, one strand shown
T2 sequence: T1 sequence with W31R, G52D
Procedure, shortened: as §1

**Q.** Which results are given for AGTCGG?
**A.** binding signal [1]: 0.367 ± 0.00833 fold-change vs cycle 0; binding signal [2]: 0.499 ± 0.0416 fold-change vs cycle 0

**Q.** For AGTGGC, which binding signal [1] is on record?
**A.** 0.299 ± 0.0198 fold-change vs cycle 0

**Q.** What about the binding signal [2] of the same sequence?
**A.** 0.455 ± 0.0604 fold-change vs cycle 0

**Q.** CAATAG was tested. Which binding signal [1] did it give?
**A.** 1.34 ± 0.0439 fold-change vs cycle 0

**Q.** And the binding signal [2]?
**A.** 1.31 ± 0.0578 fold-change vs cycle 0

**Q.** What does the source list for TCGCCA?
**A.** binding signal [1]: 0.213 ± 0.00577 fold-change vs cycle 0; binding signal [2]: 0.371 ± 0.0688 fold-change vs cycle 0

**Q.** For CCGCGC, which binding signal [1] is on record?
**A.** 0.0273 ± 0.00598 fold-change vs cycle 0

**Q.** What about the binding signal [2] of the same sequence?
**A.** 0.0941 ± 0.0469 fold-change vs cycle 0

**Q.** With GAGGCC as the sequence, how does the binding signal [1] read?
**A.** 0.158 ± 0.00288 fold-change vs cycle 0

**Q.** And the binding signal [2]?
**A.** 0.286 ± 0.0765 fold-change vs cycle 0

**Q.** How did the binding signal [1] turn out when CTCGGC was run?
**A.** 0.127 ± 0.0136 fold-change vs cycle 0

**Q.** And the binding signal [2]?
**A.** 0.231 ± 0.0599 fold-change vs cycle 0

**Q.** What does the source list for GACAGC?
**A.** binding signal [1]: 0.361 ± 0.0178 fold-change vs cycle 0; binding signal [2]: 0.491 ± 0.0963 fold-change vs cycle 0

**Q.** AGCGAC was tested. Which binding signal [1] did it give?
**A.** 0.253 ± 0.0224 fold-change vs cycle 0

**Q.** What about the binding signal [2] of the same sequence?
**A.** 0.41 ± 0.0789 fold-change vs cycle 0

**Q.** For AACGCG, which binding signal [1] is on record?
**A.** 0.226 ± 0.0175 fold-change vs cycle 0

**Q.** And the binding signal [2]?
**A.** 0.329 ± 0.0589 fold-change vs cycle 0

**Q.** Which binding signal [1] does the source give for GACCGC here?
**A.** 0.124 ± 0.0133 fold-change vs cycle 0

**Q.** What about the binding signal [2] of the same sequence?
**A.** 0.245 ± 0.0713 fold-change vs cycle 0

**Q.** CGGTGC was tested. Which binding signal [1] did it give?
**A.** 0.129 ± 0.00419 fold-change vs cycle 0

**Q.** And the binding signal [2]?
**A.** 0.238 ± 0.0719 fold-change vs cycle 0

**Q.** With CGACAC as the sequence, how does the binding signal [1] read?
**A.** 0.316 ± 0.0105 fold-change vs cycle 0

**Q.** What about the binding signal [2] of the same sequence?
**A.** 0.48 ± 0.0742 fold-change vs cycle 0

**Q.** How did the binding signal [1] turn out when CGAGCG was run?
**A.** 0.115 ± 0.0072 fold-change vs cycle 0

**Q.** And the binding signal [2]?
**A.** 0.24 ± 0.0639 fold-change vs cycle 0

**Q.** Which results are given for ACGACG?
**A.** binding signal [1]: 0.31 ± 0.0104 fold-change vs cycle 0; binding signal [2]: 0.425 ± 0.0391 fold-change vs cycle 0

**Q.** For GGAGCC, which binding signal [1] is on record?
**A.** 0.187 ± 0.00654 fold-change vs cycle 0

**Q.** And the binding signal [2]?
**A.** 0.319 ± 0.0566 fold-change vs cycle 0

**Q.** Which results are given for CGCGGA?
**A.** binding signal [1]: 0.105 ± 0.00959 fold-change vs cycle 0; binding signal [2]: 0.199 ± 0.0519 fold-change vs cycle 0

**Q.** What does the source list for CGTCCC?
**A.** binding signal [1]: 0.238 ± 0.0171 fold-change vs cycle 0; binding signal [2]: 0.351 ± 0.0721 fold-change vs cycle 0

**Q.** Which results are given for CGGACG?
**A.** binding signal [1]: 0.164 ± 0.00531 fold-change vs cycle 0; binding signal [2]: 0.264 ± 0.055 fold-change vs cycle 0

**Q.** Which results are given for AAGCCC?
**A.** binding signal [1]: 0.353 ± 0.015 fold-change vs cycle 0; binding signal [2]: 0.475 ± 0.062 fold-change vs cycle 0

**Q.** Which results are given for GCCACA?
**A.** binding signal [1]: 0.251 ± 0.0128 fold-change vs cycle 0; binding signal [2]: 0.391 ± 0.0588 fold-change vs cycle 0

**Q.** CACGGC was tested. Which binding signal [1] did it give?
**A.** 0.114 ± 0.0156 fold-change vs cycle 0

**Q.** And the binding signal [2]?
**A.** 0.228 ± 0.0664 fold-change vs cycle 0

**Q.** Which results are given for CCGACC?
**A.** binding signal [1]: 0.172 ± 0.00253 fold-change vs cycle 0; binding signal [2]: 0.309 ± 0.075 fold-change vs cycle 0

**Q.** Which results are given for TCGTAA?
**A.** binding signal [1]: 1.29 ± 0.0564 fold-change vs cycle 0; binding signal [2]: 1.25 ± 0.113 fold-change vs cycle 0

**Q.** GCGCCC was tested. Which binding signal [1] did it give?
**A.** 0.0344 ± 0.0044 fold-change vs cycle 0

**Q.** What about the binding signal [2] of the same sequence?
**A.** 0.116 ± 0.0623 fold-change vs cycle 0

**Q.** For CGGCAA, which binding signal [1] is on record?
**A.** 0.19 ± 0.00924 fold-change vs cycle 0

**Q.** And the binding signal [2]?
**A.** 0.324 ± 0.0774 fold-change vs cycle 0

**Q.** With GCACGA as the sequence, how does the binding signal [1] read?
**A.** 0.281 ± 0.0197 fold-change vs cycle 0

**Q.** And the binding signal [2]?
**A.** 0.432 ± 0.0801 fold-change vs cycle 0

**Q.** GCAGCA was tested. Which binding signal [1] did it give?
**A.** 0.247 ± 0.0238 fold-change vs cycle 0

**Q.** What about the binding signal [2] of the same sequence?
**A.** 0.368 ± 0.0645 fold-change vs cycle 0

**Q.** Which binding signal [1] does the source give for CCCGGC here?
**A.** 0.0588 ± 0.00399 fold-change vs cycle 0

**Q.** What about the binding signal [2] of the same sequence?
**A.** 0.151 ± 0.0654 fold-change vs cycle 0

**Q.** What does the source list for AGAGGC?
**A.** binding signal [1]: 0.355 ± 0.0197 fold-change vs cycle 0; binding signal [2]: 0.484 ± 0.0611 fold-change vs cycle 0

**Q.** Which results are given for GGCGTA?
**A.** binding signal [1]: 0.242 ± 0.0221 fold-change vs cycle 0; binding signal [2]: 0.377 ± 0.0541 fold-change vs cycle 0

**Q.** With CCGACA as the sequence, how does the binding signal [1] read?
**A.** 0.311 ± 0.0211 fold-change vs cycle 0

**Q.** What about the binding signal [2] of the same sequence?
**A.** 0.462 ± 0.0665 fold-change vs cycle 0

**Q.** With CAGGCA as the sequence, how does the binding signal [1] read?
**A.** 0.348 ± 0.0149 fold-change vs cycle 0

**Q.** And the binding signal [2]?
**A.** 0.477 ± 0.0613 fold-change vs cycle 0

**Q.** Which results are given for CCGGGC?
**A.** binding signal [1]: 0.0594 ± 0.00905 fold-change vs cycle 0; binding signal [2]: 0.152 ± 0.0608 fold-change vs cycle 0

**Q.** Which results are given for CCACGC?
**A.** binding signal [1]: 0.141 ± 0.0119 fold-change vs cycle 0; binding signal [2]: 0.248 ± 0.0561 fold-change vs cycle 0

**Q.** What does the source list for CCCCCA?
**A.** binding signal [1]: 0.312 ± 0.0194 fold-change vs cycle 0; binding signal [2]: 0.423 ± 0.0709 fold-change vs cycle 0

**Q.** What does the source list for GCCCAA?
**A.** binding signal [1]: 0.245 ± 0.0152 fold-change vs cycle 0; binding signal [2]: 0.387 ± 0.0671 fold-change vs cycle 0

**Q.** Which results are given for GCAAGC?
**A.** binding signal [1]: 0.302 ± 0.00778 fold-change vs cycle 0; binding signal [2]: 0.429 ± 0.0449 fold-change vs cycle 0

**Q.** With CTCGCC as the sequence, how does the binding signal [1] read?
**A.** 0.139 ± 0.00418 fold-change vs cycle 0

**Q.** And the binding signal [2]?
**A.** 0.273 ± 0.0725 fold-change vs cycle 0

**Q.** Which binding signal [1] does the source give for CAGCCG here?
**A.** 0.115 ± 0.00217 fold-change vs cycle 0

**Q.** What about the binding signal [2] of the same sequence?
**A.** 0.229 ± 0.0654 fold-change vs cycle 0

**Q.** Which binding signal [1] does the source give for GTGCAC here?
**A.** 0.313 ± 0.0179 fold-change vs cycle 0

**Q.** What about the binding signal [2] of the same sequence?
**A.** 0.456 ± 0.0786 fold-change vs cycle 0

**Q.** Which binding signal [1] does the source give for CGGGCC here?
**A.** 0.0506 ± 0.00629 fold-change vs cycle 0

**Q.** What about the binding signal [2] of the same sequence?
**A.** 0.15 ± 0.0772 fold-change vs cycle 0

**Q.** Which results are given for CCCGTC?
**A.** binding signal [1]: 0.236 ± 0.0162 fold-change vs cycle 0; binding signal [2]: 0.34 ± 0.0606 fold-change vs cycle 0

**Q.** With CCCGAC as the sequence, how does the binding signal [1] read?
**A.** 0.183 ± 0.0155 fold-change vs cycle 0

**Q.** And the binding signal [2]?
**A.** 0.308 ± 0.0677 fold-change vs cycle 0

**Q.** For ACGCTC, which binding signal [1] is on record?
**A.** 0.345 ± 0.00842 fold-change vs cycle 0

**Q.** What about the binding signal [2] of the same sequence?
**A.** 0.503 ± 0.071 fold-change vs cycle 0

**Q.** What does the source list for AAGCGG?
**A.** binding signal [1]: 0.29 ± 0.026 fold-change vs cycle 0; binding signal [2]: 0.396 ± 0.0731 fold-change vs cycle 0

**Q.** Which binding signal [1] does the source give for CGCTCA here?
**A.** 0.311 ± 0.0311 fold-change vs cycle 0

**Q.** What about the binding signal [2] of the same sequence?
**A.** 0.445 ± 0.0603 fold-change vs cycle 0

**Q.** What does the source list for AGCGGC?
**A.** binding signal [1]: 0.0644 ± 0.00817 fold-change vs cycle 0; binding signal [2]: 0.177 ± 0.0591 fold-change vs cycle 0

**Q.** What does the source list for GACGCC?
**A.** binding signal [1]: 0.116 ± 0.00704 fold-change vs cycle 0; binding signal [2]: 0.225 ± 0.0674 fold-change vs cycle 0

**Q.** Which binding signal [1] does the source give for CGAGGC here?
**A.** 0.149 ± 0.0127 fold-change vs cycle 0

**Q.** What about the binding signal [2] of the same sequence?
**A.** 0.271 ± 0.0651 fold-change vs cycle 0

**Q.** What does the source list for AACGCC?
**A.** binding signal [1]: 0.242 ± 0.0243 fold-change vs cycle 0; binding signal [2]: 0.377 ± 0.0751 fold-change vs cycle 0

**Q.** How did the binding signal [1] turn out when CCGTGC was run?
**A.** 0.143 ± 0.00796 fold-change vs cycle 0

**Q.** What about the binding signal [2] of the same sequence?
**A.** 0.251 ± 0.0641 fold-change vs cycle 0

**Q.** CGCCCA was tested. Which binding signal [1] did it give?
**A.** 0.107 ± 0.00392 fold-change vs cycle 0

**Q.** What about the binding signal [2] of the same sequence?
**A.** 0.227 ± 0.0707 fold-change vs cycle 0

**Q.** For CACCCC, which binding signal [1] is on record?
**A.** 0.309 ± 0.0175 fold-change vs cycle 0

**Q.** And the binding signal [2]?
**A.** 0.407 ± 0.058 fold-change vs cycle 0

**Q.** How did the binding signal [1] turn out when GAGCGA was run?
**A.** 0.326 ± 0.0151 fold-change vs cycle 0

**Q.** And the binding signal [2]?
**A.** 0.483 ± 0.0727 fold-change vs cycle 0

**Q.** Which results are given for GCCCCC?
**A.** binding signal [1]: 0.107 ± 0.0111 fold-change vs cycle 0; binding signal [2]: 0.213 ± 0.0572 fold-change vs cycle 0

**Q.** How did the binding signal [1] turn out when ACCCGC was run?
**A.** 0.145 ± 0.00827 fold-change vs cycle 0

**Q.** And the binding signal [2]?
**A.** 0.259 ± 0.0632 fold-change vs cycle 0
